# Assay results taken from PubChem BioAssay AID1851 (National Center for Advancing Translational Sciences (NCATS), 2009).
# Screen size: about 16,000 compounds; about 4,000 (25%) were called active. Not shown: some 26% with an inconclusive outcome. Not all results are given here. Unmarked numbers belong to inactive results. Calls follow the shape of the dose curve; as a rule, active = well fitted curve in the direction sought with a large enough effect; inconclusive = small, poorly fitted or top-dose-only effect, or effect the other way; inactive = no such curve, though single readings can be large or run the other way.
# Target: Cytochrome P450 2C9 (Homo sapiens) (UniProt P11712)
# Test: Cytochrome panel assay with activity outcomes
# Settings: recombinant CYP, pro-luciferin dealkylation, luminescence, p450-cyp2c9; series mostly up to 57.1 µM
# % is scaled to controls: 0 for no effect and ±100 for the full control effect.
# Sequence of Cytochrome P450 2C9 (Homo sapiens) (P11712 whole entry, looked up): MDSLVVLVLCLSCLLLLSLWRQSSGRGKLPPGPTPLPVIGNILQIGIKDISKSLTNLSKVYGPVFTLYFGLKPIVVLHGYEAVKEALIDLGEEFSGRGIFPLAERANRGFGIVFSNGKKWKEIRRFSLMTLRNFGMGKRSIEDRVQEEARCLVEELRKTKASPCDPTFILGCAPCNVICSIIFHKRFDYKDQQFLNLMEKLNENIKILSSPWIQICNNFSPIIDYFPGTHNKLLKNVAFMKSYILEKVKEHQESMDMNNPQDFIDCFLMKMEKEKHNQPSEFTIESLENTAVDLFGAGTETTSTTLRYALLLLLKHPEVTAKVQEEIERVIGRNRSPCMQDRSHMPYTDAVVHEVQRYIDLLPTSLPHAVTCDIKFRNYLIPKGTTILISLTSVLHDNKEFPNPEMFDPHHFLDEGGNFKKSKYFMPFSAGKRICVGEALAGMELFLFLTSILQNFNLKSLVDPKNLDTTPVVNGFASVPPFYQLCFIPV
Compound,"activity, negative = inhibition",AC50
CN(C)Cc1ccccc1-c1nccc(NCc2cccs2)n1,13.4% [at 2.29 µM],
O=C(O)[C@@H](c1ccccc1)[C@@H](C(=O)O)c1ccccc1,0.327% [at 11.4 µM],
Cc1cc2ccccc2n1CCNC(=O)C1CCCC1,,inactive
CCN1C(=O)c2cccc3c(NC(=O)c4cccc(N5C(=O)CCC5=O)c4)ccc1c23,,inactive
CC(NC(=O)CN1CCCC1)C12CC3CC(CC(C3)C1)C2 (configuration not stated),,inactive
OC[C@@H]1NC[C@@H](O)[C@H]1O,,inactive
CC(=O)N(O)CCCCCNC(=O)CCC(=O)N(O)CCCCCNC(=O)CCC(=O)N(O)CCCCCN,,inactive
O=Nc1c(O)n(Cc2ccc(Cl)cc2)c2ccccc12,,1.26 µM (active)
CCCS(=O)(=O)N1CCCC(C(=O)N2CCN(C(=O)OCC)CC2)C1 (configuration not stated),,inactive
COc1ccc(CNc2nc(-c3cccc(NS(C)(=O)=O)c3)nc3ccccc23)c(OC)c1,,0.158 µM (active)
Cc1nn(Cc2c(F)c(F)c(F)c(F)c2F)c(C)c1NC(=O)c1cccc(COc2ccccc2Cl)c1,,8.91 µM (active)
CCNc1ncc2nc(-c3ccc(F)cc3)c(=O)n(-c3ccccc3)c2n1,,inactive
NC1=N[C@H](c2ccc(Cl)cc2)N(c2ccc(S(=O)(=O)Nc3ncccn3)cc2)C(N)=N1,14.6% [at 11.4 µM],
Cc1noc(C)c1-c1nc(N(C)C)c2ccccc2n1,27.2% [at 2.29 µM],
Cc1nc(-c2cccc(NC(=O)c3cc4cc(Br)ccc4oc3=O)c2)cs1,,inactive
COC(=O)C1=C(C)OC(N)=C(C#N)C1c1cc(OC)ccc1OC (configuration not stated),,5.01 µM (active)
CC(CO)Nc1nc(SCc2ccccc2)nc2sc3c(c12)CCC3 (configuration not stated),,4.47 µM (active)
O=C(O)c1ccc(CNCc2ccccc2)cc1,10.3% [at 11.4 µM],
Oc1ccc(Cl)cc1Cc1cc(Cl)cc(Cc2cc(Cl)ccc2O)c1O,,2.51 µM (active)
COc1cc(S(C)=O)ccc1-c1nc2ncccc2[nH]1 (configuration not stated),-9.95% [at 25.6 µM],
O=C(/C=C\C=C/c1ccc2c(c1)OCO2)N1CCCCC1,-34.7% [at 25.6 µM],
O=S(=O)(C=C(c1ccccc1)c1ccccc1)c1ccccc1,,7.08 µM (active)
COc1ccc(-c2cc(C(F)(F)F)nc(N3CCN(C)CC3)n2)cc1OC,,inactive
NNC(=O)CCc1ccc2ccc3ccccc3c2c1,,1.58 µM (active)
CCOC(=O)C[C@@H](C(=O)OCC)[C@@H]1CCCCC1=O,19.8% [at 11.4 µM],
O=C(O)[C@H](Cc1ccc(O)c([N+](=O)[O-])c1)N1C(=O)c2ccccc2C1=O,0.788% [at 11.4 µM],
C/C(=N\NC(=O)Cc1ccc(Cl)cc1)c1ccccn1,,14.1 µM (active)
